Data: PubChem BioAssay (NCI)
About 83,000 compounds went through this panel and 20% of them were active in at least one assay; those are over-represented in the sample as a whole.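 The endpoint reported here, percent growth, reads 100 for growth as untreated, 0 for no net growth and -100 for all cells dead.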 Values without a mark were called inactive. Calls of active or inactive are those of the source. The calls were made as follows: active = growth percent below 10; inactive = the rest.

Tests used:
Assay in all cases: NCI-60 one-dose screen, 48 h (100 = growth as untreated, 0 = no growth, -100 = all killed)
Settings in all cases: 10 µM unless noted
T-47D breast = system: T-47D breast
BT-549 breast = system: BT-549 breast
MDA-MB-435 melanoma = system: MDA-MB-435 melanoma
SW-620 colon = system: SW-620 colon
MCF7 breast = system: MCF7 breast
HCT-116 colon = system: HCT-116 colon
HCC-2998 colon = system: HCC-2998 colon
KM12 colon = system: KM12 colon

Compound | growth (T-47D breast) | growth (BT-549 breast) | growth (MDA-MB-435 melanoma) | growth (SW-620 colon) | growth (MCF7 breast) | growth (HCT-116 colon) | growth (HCC-2998 colon) | growth (KM12 colon)
CCCCCCNC(=O)Oc1ccc(/C(=C(/C)c2ccc(Cl)cc2)c2ccc(OCCN3CCCC3)cc2)cc1 | 41% | 71.6% | 51.6% | -30.7% (active) | -41.8% (active) | -43.9% (active) | 37.1% | 29.7%
O=C1NC(=O)c2c1c1c3ccccc3ccc1c1[nH]c3ccccc3c21 | 11.8% | 7.84% (active) | 9.08% (active) | 28.2% | 3.61% (active) | 14.4% | 46.1% | –
Cc1ccc(-c2csc(N/N=C/c3nc4ccccc4n3C3CC3)n2)cc1 | -50.9% (active) | 73.1% | 92.4% | -72% (active) | 50.2% | 89.3% | 90% | –
C=C(C)[C@@H]1CC[C@]2(C(=O)ON)CC[C@]3(C)[C@H](CC[C@@H]4[C@@]5(C)C/C(=C/c6ccc(Br)cc6)C(=O)C(C)(C)[C@@H]5CC[C@]43C)[C@@H]12 | 49.4% | 96.9% | 81.1% | 81.7% | 44.9% | 48.6% | 82.9% | 69.9%
CS(=O)(=O)c1ccc(-c2nn(-c3ccccc3)cc2/C=C/C(=O)c2ccc(Br)cc2)cc1 | 87.8% | 105% | 95.3% | 86.9% | 50.2% | 73.2% | 105% | 80%
Clc1ccc(-c2csc(N/N=C/c3nc4ccccc4n3C3CC3)n2)cc1 | 111% | 103% | 98.9% | 107% | 94.2% | 96.3% | 105% | –
C#C[C@]1(O)CC[C@H]2[C@@H]3CC=C4c5sc(Nc6ccncc6)nc5CC[C@]4(C)[C@H]3CC[C@@]21C | 39.9% | 15.9% | -75.2% (active) | -37.2% (active) | -42.1% (active) | 3.69% (active) | 1.79% (active) | -94.1% (active)
CNC(=O)c1cc(Oc2ccc3nc(NC(=O)c4cc(C)cc(C)c4)sc3c2)ccn1 | 80.1% | 11.6% | 40.6% | 92.7% | 82% | 32.9% | 103% | 91.3%
CCc1ccc(NC(=O)N[C@@H](Cc2cccc(F)c2)C(=O)N[C@@H]2C(=O)N3CCC[C@H]3C(=O)N3CCCC[C@H]3C(=O)N[C@@H](CO)C(=O)N3C[C@H](C)C[C@H]3C(=O)O[C@H]2C)c(F)c1 | 23.1% | 28.5% | 20.3% | 34.6% | 14.9% | 10.8% | 24.1% | 37.8%
CCN1C(=O)N(CC)C2SC(N/N=C/c3ccc(F)cc3)=NC21 (configuration not stated) | 64.8% | -28.4% (active) | -35.8% (active) | 20.8% | 17.5% | 13.7% | 14.1% | 11.1%
Cc1ccc(-c2cc(-c3cccc4ccccc34)n3c(n2)nc2ccccc23)cc1 | 54.1% | 69.1% | 65% | 45.2% | 22.6% | 43.4% | 92% | 78.9%
N#C/C(=C\c1ccc(Cl)cc1Cl)C(N)=O | 93.7% | 102% | 98.5% | 88.3% | 76.2% | 74% | 103% | 103%
COc1ccc(N2C(=O)c3cc(OC)c(OC)cc3NC2SCc2ccccc2)cc1 (configuration not stated) | 98.5% | 106% | 107% | 114% | 96.3% | 100% | 121% | 108%
O=C(COc1ccc(C2SCC(=O)N2c2ccc(F)cc2)cc1)c1ccccc1 (configuration not stated) | 89.8% | 93.4% | 103% | 116% | 81.7% | 94.3% | 106% | 92.4%
CC1=CC(=O)CC(C)(C)[C@@]1(O)/C=C/C(C)=C\C(=O)O | -22.7% (active) | -22.4% (active) | -70.7% (active) | 0.826% (active) | -14.6% (active) | -34% (active) | -52.1% (active) | 3.82% (active)
C/C(=C(/c1ccc(O)cc1)c1ccc(OCCN(C)C)cc1)c1ccc(Cl)cc1 | 30.9% | 73.7% | 28.1% | -32.9% (active) | 15.7% | 25.6% | 7.02% (active) | 44.8%
COc1cc2c3c(n(CCCNC4CCC4)c(=O)c2cc1OC)-c1cc2c(cc1C3=O)OCO2 | 53.5% | 76% | -65.7% (active) | -15.4% (active) | -71.5% (active) | -48.4% (active) | -89.3% (active) | 38.7%
COc1cc([C@H]2OC[C@H]3[C@@H]2CO[C@@H]3c2ccc(O)c(OC)c2)ccc1O | 97.2% | 68.5% | 107% | 107% | 96.1% | 92.8% | 96% | 90.6%
COc1cc2c3c(n(CCCN4CCCC4)c(=O)c2cc1OC)-c1cc2c(cc1C3=O)OCO2 | 78.3% | 82.3% | -12.5% (active) | -63.1% (active) | -71.7% (active) | -84% (active) | 42.2% | -23.4% (active)
O=C(Nc1ccccc1)Nc1nc2ccc([N+](=O)[O-])cc2s1 | -14.3% (active) | -11.8% (active) | 2.4% (active) | 11.5% | 2.9% (active) | 4.52% (active) | 10.8% | 3.66% (active)
Cn1cc2c(c1)-c1c(sc3nc(-c4ccc(NC(=O)Nc5cc(C(C)(C)C)on5)cc4)cn13)CC2 | 30.2% | 71.3% | 51.9% | 73% | 15.6% | 39% | 63.1% | 21.7%
O=C(NNc1nc2cc(F)c(F)cc2n2cccc12)c1ccncn1 | 15.1% | 28.7% | 33% | 23.5% | 6% (active) | 20.4% | 53.3% | 21.4%
O=C1CSC(=O)N1Cc1cc2ccccc2nc1Cl | 92.5% | 95.6% | 99.3% | 103% | 92.5% | 106% | 105% | 101%
O=C(Nc1ccc(Cl)cc1)Nc1nc2ccc([N+](=O)[O-])cc2s1 | -25.9% (active) | -38% (active) | -27.7% (active) | 0.202% (active) | -15.4% (active) | -35.1% (active) | -27.6% (active) | -13.2% (active)
CCOC(=O)/C=c1\sc2n(c1=O)C1C(NN=2)N(CC)C(=O)N1CC (configuration not stated) | 84% | 57.7% | -17.8% (active) | 31.7% | 11% | 28.8% | 77.1% | 36%
Oc1ccc(CSc2nnc(-c3ccncc3)n2-c2ccccc2)c2cccnc12 | 14.5% | 41.9% | 20% | 16.5% | 2.74% (active) | 22.5% | 35.9% | 16.9%
C#CCOc1ccc(C(Nc2cc(Cl)ccc2Cl)c2nnnn2C2CCCCC2)cc1 (configuration not stated) | 67.5% | 93.6% | 102% | 91.8% | 73.4% | 56.3% | 90.1% | 92%
COc1ccc(-c2ccnc3c(C#N)c(Nc4ccccc4)nn23)cc1OC | 80.5% | 86.1% | 103% | 90% | 90.2% | 87.5% | 99.1% | 96.6%
CCOC(=O)c1c(NC(=O)c2ccc(F)cc2F)sc2c1CCC(=O)C2 | 81.4% | 94.2% | 98.9% | 69.7% | 93.4% | 96.5% | 107% | 90.9%
COc1cc2c3c(n(CCCN4CCC[C@H]4C(N)=O)c(=O)c2cc1OC)-c1cc2c(cc1C3=O)OCO2 | -11.4% (active) | 27.3% | 31.8% | 19.7% | -0.242% (active) | 5.37% (active) | 30.5% | 26.1%
